According to article PMC11006913:
Positions count from the first letter of the chain named.

What was measured:
Assay in all cases: PBM; 200 nM protein, PBS
Conditions in all cases: dsDNA, one strand shown
HOXD13 = HOXD13 (Homo sapiens, UniProt P35453 263-343, T313R)
NKX2-6 [1] = target: T1, NKX2-6 (Homo sapiens, UniProt A6NCS4 118-204)
T1 sequence: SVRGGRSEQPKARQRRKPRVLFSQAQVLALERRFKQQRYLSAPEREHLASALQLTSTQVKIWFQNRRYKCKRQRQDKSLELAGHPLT

NKX2-6 [2] = target: T2, NKX2-6 (Homo sapiens, UniProt A6NCS4 118-204, F151L)
T2 sequence: T1 sequence with F34L

PITX2 = PITX2 (Homo sapiens, UniProt Q99697 72-157)
PAX4 [3] = target: T3, PAX4 (Homo sapiens, UniProt O43316 9-242, F177V)
T3 sequence: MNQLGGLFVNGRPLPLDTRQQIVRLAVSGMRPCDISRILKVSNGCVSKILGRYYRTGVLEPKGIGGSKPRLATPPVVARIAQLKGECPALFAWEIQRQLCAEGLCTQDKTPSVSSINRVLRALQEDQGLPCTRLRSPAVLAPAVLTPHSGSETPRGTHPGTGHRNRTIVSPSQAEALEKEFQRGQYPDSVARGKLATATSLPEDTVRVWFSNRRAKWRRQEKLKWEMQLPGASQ

PAX4 [4] = target: T4, PAX4 (Homo sapiens, UniProt O43316 9-242, F177Y)
T4 sequence: T3 sequence with V169Y

CRX [5] = target: CRX (Homo sapiens, UniProt O43186 26-111, R41L)
ALX3 = ALX3 (Homo sapiens, UniProt O95076 139-225, N203S)
SHOX [6] = target: SHOX (Homo sapiens, UniProt O15266 103-189)
VENTX [7] = target: T5, VENTX (Homo sapiens, UniProt O95231 78-163, R121Q)
T5 sequence: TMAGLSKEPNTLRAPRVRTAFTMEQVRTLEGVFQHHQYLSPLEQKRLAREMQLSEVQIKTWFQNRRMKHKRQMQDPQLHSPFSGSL

HOXB9 [8] = target: HOXB9 (Homo sapiens, UniProt P17482 171-250, T197M)
VENTX [9] = target: T6, VENTX (Homo sapiens, UniProt O95231 78-163)
T6 sequence: T5 sequence with Q44R

VENTX [10] = target: T7, VENTX (Homo sapiens, UniProt O95231 78-163, Y115F)
T7 sequence: T5 sequence with Y38F, Q44R

HOXB9 [11] = target: HOXB9 (Homo sapiens, UniProt P17482 171-250)
SHOX [12] = target: SHOX (Homo sapiens, UniProt O15266 103-189, R173C)
PROP1 [13] = target: PROP1 (Homo sapiens, UniProt O75360 56-141)
PROP1 [14] = target: PROP1 (Homo sapiens, UniProt O75360 56-141, R99H)
HOXB9 [15] = target: HOXB9 (Homo sapiens, UniProt P17482 171-250, R186Q)
PROP1 [16] = target: PROP1 (Homo sapiens, UniProt O75360 56-141, F88S)
CRX [17] = target: CRX (Homo sapiens, UniProt O43186 26-111)
CRX [18] = target: CRX (Homo sapiens, UniProt O43186 26-111, E42D)
HOXC9 [19] = target: HOXC9 (Homo sapiens, UniProt P31274 178-260, K195R)
HOXB6 [20] = target: HOXB6 (Homo sapiens, UniProt P17509 132-218, K202E)
HOXC9 [21] = target: HOXC9 (Homo sapiens, UniProt P31274 178-260)
MSX2 [22] = target: MSX2 (Homo sapiens, UniProt P35548 130-214, R199I)
HOXC9 [23] = target: HOXC9 (Homo sapiens, UniProt P31274 178-260, R193K)
MSX2 [24] = target: MSX2 (Homo sapiens, UniProt P35548 130-214)
HOXC9 [25] = target: HOXC9 (Homo sapiens, UniProt P31274 178-260, R222W)
MSX2 [26] = target: MSX2 (Homo sapiens, UniProt P35548 130-214, F161Y)
HOXB6 [27] = target: HOXB6 (Homo sapiens, UniProt P17509 132-218)
PAX4 [28] = target: T8, PAX4 (Homo sapiens, UniProt O43316 9-242, R200K)
T8 sequence: T3 sequence with V169F, R192K

PAX4 [29] = target: T9, PAX4 (Homo sapiens, UniProt O43316 9-242)
T9 sequence: T3 sequence with V169F

PAX4 [30] = target: T10, PAX4 (Homo sapiens, UniProt O43316 9-242, R200Q)
T10 sequence: T3 sequence with V169F, R192Q

PAX4 [31] = target: T11, PAX4 (Homo sapiens, UniProt O43316 9-242, R227W)
T11 sequence: T3 sequence with V169F, R219W

Sequence of SHOX (Homo sapiens, UniProt O15266 103-189, R173C) (O15266 103-189 R173C): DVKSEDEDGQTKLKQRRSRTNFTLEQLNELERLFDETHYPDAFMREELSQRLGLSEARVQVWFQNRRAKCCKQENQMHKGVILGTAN
Sequence of CRX (Homo sapiens, UniProt O43186 26-111, R41L) (O43186 26-111 R41L): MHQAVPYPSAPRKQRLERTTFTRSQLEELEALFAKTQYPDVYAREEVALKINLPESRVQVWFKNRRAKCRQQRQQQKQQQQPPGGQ
Sequence of SHOX (Homo sapiens, UniProt O15266 103-189) (O15266 103-189): as the sequence (O15266 103-189 R173C) above, with C71R counted along it
Sequence of PROP1 (Homo sapiens, UniProt O75360 56-141, R99H) (O75360 56-141 R99H): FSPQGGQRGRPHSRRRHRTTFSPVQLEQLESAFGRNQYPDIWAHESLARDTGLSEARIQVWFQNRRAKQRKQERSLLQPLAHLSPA
Sequence of HOXB6 (Homo sapiens, UniProt P17509 132-218) (P17509 132-218): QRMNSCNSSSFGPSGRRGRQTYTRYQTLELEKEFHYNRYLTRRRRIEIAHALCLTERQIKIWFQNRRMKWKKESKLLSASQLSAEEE
Sequence of MSX2 (Homo sapiens, UniProt P35548 130-214) (P35548 130-214): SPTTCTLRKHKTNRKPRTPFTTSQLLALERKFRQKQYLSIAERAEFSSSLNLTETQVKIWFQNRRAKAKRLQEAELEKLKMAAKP
Sequence of HOXC9 (Homo sapiens, UniProt P31274 178-260) (P31274 178-260): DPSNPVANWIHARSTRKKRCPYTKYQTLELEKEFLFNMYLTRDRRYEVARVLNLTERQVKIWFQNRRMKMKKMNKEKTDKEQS
Sequence of HOXB9 (Homo sapiens, UniProt P17482 171-250, T197M) (P17482 171-250 T197M): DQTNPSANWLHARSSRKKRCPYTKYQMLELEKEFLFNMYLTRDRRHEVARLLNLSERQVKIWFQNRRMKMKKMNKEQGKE
Sequence of MSX2 (Homo sapiens, UniProt P35548 130-214, R199I) (P35548 130-214 R199I): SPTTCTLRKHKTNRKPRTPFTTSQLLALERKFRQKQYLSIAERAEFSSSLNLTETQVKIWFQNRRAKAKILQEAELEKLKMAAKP
Sequence of PROP1 (Homo sapiens, UniProt O75360 56-141, F88S) (O75360 56-141 F88S): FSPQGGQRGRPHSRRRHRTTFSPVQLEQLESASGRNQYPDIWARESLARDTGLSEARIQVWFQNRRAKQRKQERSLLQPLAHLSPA
Sequence of HOXB6 (Homo sapiens, UniProt P17509 132-218, K202E) (P17509 132-218 K202E): as the sequence (P17509 132-218) above, with K71E counted along it
Sequence of MSX2 (Homo sapiens, UniProt P35548 130-214, F161Y) (P35548 130-214 F161Y): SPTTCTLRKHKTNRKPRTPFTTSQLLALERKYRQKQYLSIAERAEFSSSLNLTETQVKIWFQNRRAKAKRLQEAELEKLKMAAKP
Sequence of HOXD13 (P35453 263-343 T313R): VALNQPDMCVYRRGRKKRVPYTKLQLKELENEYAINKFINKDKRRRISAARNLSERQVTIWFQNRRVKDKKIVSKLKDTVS
Sequence of CRX (Homo sapiens, UniProt O43186 26-111, E42D) (O43186 26-111 E42D): as the sequence (O43186 26-111 R41L) above, with L16R, E17D counted along it
Sequence of CRX (Homo sapiens, UniProt O43186 26-111) (O43186 26-111): as the sequence (O43186 26-111 R41L) above, with L16R counted along it
Sequence of HOXC9 (Homo sapiens, UniProt P31274 178-260, K195R) (P31274 178-260 K195R): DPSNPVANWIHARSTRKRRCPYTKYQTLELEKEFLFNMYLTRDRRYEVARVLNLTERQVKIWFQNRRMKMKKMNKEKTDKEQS
Sequence of HOXC9 (Homo sapiens, UniProt P31274 178-260, R193K) (P31274 178-260 R193K): as the sequence (P31274 178-260) above, with R16K counted along it
Sequence of ALX3 (O95076 139-225 N203S): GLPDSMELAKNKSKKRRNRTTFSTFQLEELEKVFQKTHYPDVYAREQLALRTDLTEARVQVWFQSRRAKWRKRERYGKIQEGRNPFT
Sequence of HOXB9 (Homo sapiens, UniProt P17482 171-250, R186Q) (P17482 171-250 R186Q): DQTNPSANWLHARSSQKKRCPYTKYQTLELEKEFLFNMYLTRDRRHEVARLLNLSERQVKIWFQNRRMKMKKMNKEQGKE
Sequence of HOXB9 (Homo sapiens, UniProt P17482 171-250) (P17482 171-250): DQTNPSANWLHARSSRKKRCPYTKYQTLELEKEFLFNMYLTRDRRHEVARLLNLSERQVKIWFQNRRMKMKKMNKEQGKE
Sequence of PROP1 (Homo sapiens, UniProt O75360 56-141) (O75360 56-141): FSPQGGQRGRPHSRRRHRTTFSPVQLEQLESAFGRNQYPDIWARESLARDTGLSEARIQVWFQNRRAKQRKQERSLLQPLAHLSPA
Sequence of HOXC9 (Homo sapiens, UniProt P31274 178-260, R222W) (P31274 178-260 R222W): as the sequence (P31274 178-260) above, with R45W counted along it

AATATAAA
binding signal (HOXD13): 10.7 upbm affinity estimate (log intensity, higher = more binding, comparable within an allelic series)

CCCGAGCC
binding signal (NKX2-6 [1]): 9.42 upbm affinity estimate (log intensity, higher = more binding, comparable within an allelic series) | binding signal (NKX2-6 [2]): 9.3 upbm affinity estimate (log intensity, higher = more binding, comparable within an allelic series)

ATTAAAGC
binding signal (NKX2-6 [1]): 11.1 upbm affinity estimate (log intensity, higher = more binding, comparable within an allelic series)

CCGTGCGC
binding signal (PITX2): 7.97 upbm affinity estimate (log intensity, higher = more binding, comparable within an allelic series)

GATTATTA
binding signal (PAX4 [3]): 10.6 upbm affinity estimate (log intensity, higher = more binding, comparable within an allelic series) | binding signal (PAX4 [4]): 11 upbm affinity estimate (log intensity, higher = more binding, comparable within an allelic series)

AGCATTAG
binding signal (CRX [5]): 10.1 upbm affinity estimate (log intensity, higher = more binding, comparable within an allelic series)

CTTAAGCA
binding signal (CRX [5]): 10.3 upbm affinity estimate (log intensity, higher = more binding, comparable within an allelic series)

ATTACTTA
binding signal (ALX3): 8.71 upbm affinity estimate (log intensity, higher = more binding, comparable within an allelic series)

CCGCATCC
binding signal (SHOX [6]): 7.26 upbm affinity estimate (log intensity, higher = more binding, comparable within an allelic series) | binding signal (VENTX [7]): 8.27 upbm affinity estimate (log intensity, higher = more binding, comparable within an allelic series) | binding signal (HOXB9 [8]): 8.5 upbm affinity estimate (log intensity, higher = more binding, comparable within an allelic series) | binding signal (VENTX [9]): 8.44 upbm affinity estimate (log intensity, higher = more binding, comparable within an allelic series) | binding signal (VENTX [10]): 8.27 upbm affinity estimate (log intensity, higher = more binding, comparable within an allelic series) | binding signal (HOXB9 [11]): 8.49 upbm affinity estimate (log intensity, higher = more binding, comparable within an allelic series) | binding signal (SHOX [12]): 7.23 upbm affinity estimate (log intensity, higher = more binding, comparable within an allelic series) | binding signal (PROP1 [13]): 6.85 upbm affinity estimate (log intensity, higher = more binding, comparable within an allelic series) | binding signal (PROP1 [14]): 6.89 upbm affinity estimate (log intensity, higher = more binding, comparable within an allelic series) | binding signal (HOXB9 [15]): 8.51 upbm affinity estimate (log intensity, higher = more binding, comparable within an allelic series) | binding signal (PROP1 [16]): 6.67 upbm affinity estimate (log intensity, higher = more binding, comparable within an allelic series)

CATATGGG
binding signal (SHOX [6]): 7.77 upbm affinity estimate (log intensity, higher = more binding, comparable within an allelic series)

GATTAATC
binding signal (SHOX [6]): 10.2 upbm affinity estimate (log intensity, higher = more binding, comparable within an allelic series) | binding signal (CRX [17]): 13.2 upbm affinity estimate (log intensity, higher = more binding, comparable within an allelic series) | binding signal (CRX [18]): 13 upbm affinity estimate (log intensity, higher = more binding, comparable within an allelic series) | binding signal (PITX2): 12.9 upbm affinity estimate (log intensity, higher = more binding, comparable within an allelic series) | binding signal (CRX [5]): 12.9 upbm affinity estimate (log intensity, higher = more binding, comparable within an allelic series)

CCAGGGAC
binding signal (SHOX [6]): 7.08 upbm affinity estimate (log intensity, higher = more binding, comparable within an allelic series) | binding signal (HOXC9 [19]): 9.47 upbm affinity estimate (log intensity, higher = more binding, comparable within an allelic series) | binding signal (HOXB6 [20]): 8.97 upbm affinity estimate (log intensity, higher = more binding, comparable within an allelic series) | binding signal (HOXC9 [21]): 9.52 upbm affinity estimate (log intensity, higher = more binding, comparable within an allelic series) | binding signal (MSX2 [22]): 9.5 upbm affinity estimate (log intensity, higher = more binding, comparable within an allelic series) | binding signal (SHOX [12]): 7.17 upbm affinity estimate (log intensity, higher = more binding, comparable within an allelic series) | binding signal (HOXC9 [23]): 9.51 upbm affinity estimate (log intensity, higher = more binding, comparable within an allelic series) | binding signal (MSX2 [24]): 9.58 upbm affinity estimate (log intensity, higher = more binding, comparable within an allelic series) | binding signal (HOXC9 [25]): 9.62 upbm affinity estimate (log intensity, higher = more binding, comparable within an allelic series) | binding signal (MSX2 [26]): 9.57 upbm affinity estimate (log intensity, higher = more binding, comparable within an allelic series) | binding signal (HOXB6 [27]): 8.99 upbm affinity estimate (log intensity, higher = more binding, comparable within an allelic series)

GAAAAGTA
binding signal (SHOX [6]): 7.94 upbm affinity estimate (log intensity, higher = more binding, comparable within an allelic series)

CTCAATAA
binding signal (SHOX [6]): 9.16 upbm affinity estimate (log intensity, higher = more binding, comparable within an allelic series)

GGGCAGAC
binding signal (SHOX [6]): 7.12 upbm affinity estimate (log intensity, higher = more binding, comparable within an allelic series) | binding signal (VENTX [7]): 7.99 upbm affinity estimate (log intensity, higher = more binding, comparable within an allelic series) | binding signal (VENTX [9]): 8.2 upbm affinity estimate (log intensity, higher = more binding, comparable within an allelic series) | binding signal (PAX4 [28]): 9.48 upbm affinity estimate (log intensity, higher = more binding, comparable within an allelic series) | binding signal (VENTX [10]): 8.13 upbm affinity estimate (log intensity, higher = more binding, comparable within an allelic series) | binding signal (PAX4 [29]): 9.45 upbm affinity estimate (log intensity, higher = more binding, comparable within an allelic series) | binding signal (PAX4 [30]): 9.48 upbm affinity estimate (log intensity, higher = more binding, comparable within an allelic series) | binding signal (SHOX [12]): 7.25 upbm affinity estimate (log intensity, higher = more binding, comparable within an allelic series) | binding signal (PAX4 [3]): 9.22 upbm affinity estimate (log intensity, higher = more binding, comparable within an allelic series) | binding signal (PAX4 [4]): 9.21 upbm affinity estimate (log intensity, higher = more binding, comparable within an allelic series) | binding signal (PAX4 [31]): 9.33 upbm affinity estimate (log intensity, higher = more binding, comparable within an allelic series)
